Measured values taken from the supplement of paper PMC3334620.
The full ranking holds about 33,000 sequences; the median of “E-score (-0.5 to 0.5)” is about -0.0034, and the highest 2% start at about 0.25. The sample as a whole holds a higher share of the highest values than the screen did.

These sequences were tested against T1, Yap3 (UniProt P38749) (assay: PBM E-score (8-mer binding enrichment) (E-score (-0.5 to 0.5)); higher = stronger / more preferred TF binding). Conditions: protein concentration: 100 nM; construct: GST-full length.
T1 sequence: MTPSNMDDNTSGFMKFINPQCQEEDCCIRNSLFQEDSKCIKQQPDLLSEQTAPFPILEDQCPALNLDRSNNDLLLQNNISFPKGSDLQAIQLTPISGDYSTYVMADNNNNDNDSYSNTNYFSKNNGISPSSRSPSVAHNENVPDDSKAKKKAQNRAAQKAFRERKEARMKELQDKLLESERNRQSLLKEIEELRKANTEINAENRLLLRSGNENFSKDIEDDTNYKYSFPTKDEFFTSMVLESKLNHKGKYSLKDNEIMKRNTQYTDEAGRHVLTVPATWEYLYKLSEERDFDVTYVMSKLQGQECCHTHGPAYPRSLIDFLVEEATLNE
Protocol: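 Universal 'all 10-mer' protein binding microarrays (Agilent AMADID 015681) probed with GST-tagged S. cerevisiae TFs (full-length or DBD) made by in vitro transcription/translation (PURExpress), about 100-200 nM. Bound TF was detected with fluorescent anti-GST. Each ungapped 8-mer (which stands for itself and its reverse complement) is scored by the PBM enrichment score (E-score), a modified Wilcoxon-Mann-Whitney statistic from -0.5 to +0.5, computed with the Universal PBM Analysis Suite. Scale: above 0.35 generally sequence-specific binding.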

Sequence	PBM E-score
ACATTTTA	0.259
TACCCAAA	0.0436
GTGCACTA	0.0636
ATACTAAA	0.188
GCAGGTTA	-0.0925
AATAGTAT	0.229
CATAATCG	0.187
ACATAACC	0.0973
AGAACGAA	0.233
ATATATTG	0.0595
TCCGGTCA	0.00023
AAACACTC	0.0568
CTATATTA	0.325
AGATCTAC	0.0426
CATTATGC	0.0641
AATTTACG	0.239
CTTGAAAC	0.177
GATTGGAC	0.0901
GTAATTAC	0.306
TATTACGA	0.326
ATACATAC	0.0937
GAAATGAA	0.289
CGGCGTAC	-0.15
CTCCCTCA	-0.122
GCGTTGCA	-0.112
AAACATAG	-0.0382

Sequence	PBM E-score
ATCAGGCA	-0.0855
AATACACA	0.131
ACGGAAAG	0.144
CCTAATGA	0.128
GGCCCAAA	-0.0982
AGATAGCA	0.0137
CTTTAAGA	0.0783
GATCAGAC	-0.0877
TCGCGTAA	0.302
GTAAAGTA	0.251
GAATTATA	0.237
GAATAAAA	0.178
ATATTGAC	0.069
ATGGTAAT	0.128
ATTATCTC	0.268
CAAAAATA	0.332
TCAGTAGA	0.0364
ATGGTATC	0.175
AGCCCTAG	-0.106
AGCACGTG	0.127
ACATATAA	0.29
ATGCGCCG	0.00281
CATTGGTA	0.0377
AGTAATAC	0.113
AAAGTGTC	-0.0685
ACGTAGTC	-0.262

Sequence	PBM E-score
GCTTATTA	0.232
ACCCGCAA	-0.239
ATGTAAGA	0.277
CTATAAAA	0.0227
AATTTACT	0.271
GACAAAAC	0.179
GTATCAAA	0.187
AATCCTGC	0.0275
TAGGCCCA	-0.198
CGTCAATC	0.0678
ATTTAACA	0.195
AATTCGCG	0.0991
TGTCGAAA	-0.0162
CACTGCTA	0.025
ATCAGAGG	-0.132
AAAGACCT	0.0294
TAATAACA	0.189
GTGACTGA	0.167
GACTAACA	0.142
ATTTGTTA	0.166
ACCATAAT	0.264
AAACAAAA	0.185
AAGTTATT	0.174
ATTATTAC	0.269
GACACCGA	-0.136
GACAAAAA	0.315

Sequence	PBM E-score
AAGGTAAC	0.121
GTGAAATA	0.0605
AGTGCCTC	-0.229
GGCCCACA	-0.119
AATGGCTA	0.169
AGTGGCCG	-0.119
TAATGTAA	0.312
AGCCTCAT	-0.158
ACTAATTG	0.167
GTTTAAGA	-0.0881
CTATATAA	0.121
AGTCGACT	0.277
AACGACAT	0.202
TATATTAA	0.315
CCGCCTGC	-0.278
ATTGGCTC	0.0983
AGACATCC	-0.152
CACGGCCG	-0.0612
AGAGGTAT	0.256
TCTAATCA	0.185
ACGTCAGC	0.0264
CTGACTAA	0.392
TAAAACAA	0.0703
ATAAGGTG	-0.00609
CGCCATCC	-0.247
GTAGGGAA	0.0975

Sequence	PBM E-score
AAATATAC	0.19
CGTAGATC	0.0115
AAGAACAC	0.147
GGGATTGA	-0.173
CTTTACGA	-0.0493
AGGCTATC	-0.203
GCATAATA	0.283
TCCTAAAA	-0.115
AAACCTCG	-0.132
AATTTCCA	0.267
GAAAGCAC	0.112
GATACACC	0.161
CAAGCAAA	0.00556
CGAGTTGA	0.0975
CTTACAAA	0.19
TATTAAAA	0.217
ATCGACTC	-0.161
GTGATTTA	0.261
ACGAATAT	0.212
GTATGAAA	0.29
ACTGTAAA	0.257
GCGAAGGA	-0.201
ATTTTCCC	0.0787
AGCAGAGA	-0.0117
ACCATTAA	0.26
CAACAGAA	-0.0742

Sequence	PBM E-score
ACCACTCG	0.0759
CCAATTAG	0.177
CATGACCC	-0.0127
TCTGCTAA	0.0116
CGTATTTA	0.313
CTTGAGCA	-0.119
CATATTTA	0.185
AAAATACG	0.234
AACTAATG	0.23
CAACATAG	0.144
GTATTATA	0.329
TAATGGAA	0.256
CGGCAGGC	-0.189
AAAACTAA	0.298
AAGTCTCC	-0.0848
CTACTCTA	0.148
GCTCACAA	0.0362
GTACATTA	0.0635
ATTACTCC	0.143
CCGCAAAA	0.076
CAGCGAAG	-0.16
AAATGTAA	0.227
AGACGCCG	-0.0447
AAAATGAT	0.265
GTTTAAAA	0.0984
CGAGCATC	0.00988

Sequence	PBM E-score
ATTTTTTA	0.255
CTTTTGCA	0.227
AATTACGG	0.235
CCAGCACG	-0.128
ATCAATTA	0.318
ACACGTAT	0.0936
GTTGCTAA	0.251
AGATAAGG	-0.0911
CAAATGAA	0.14
GACTCATC	-0.108
CTTATCAC	-0.0604
AATGGAAC	0.12
CGTAATAC	0.318
ACATAACA	0.285
AGTTATTC	0.096
AGAAATCA	0.0967
CGGATTGC	0.0717
AAAATACT	0.0626
GATATAAA	0.21
CTACATAA	-0.0287
GGAACGAC	-0.133
ACACATAA	0.299
AGTATAAT	0.293
ATGTGGAC	-0.0215
GAAATATC	0.0879
CTTTAATC	0.152

Sequence	PBM E-score
GATATTCC	0.12
CAAATTAA	0.155
CCACATAC	0.249
GGTCAGTA	-0.139
AAGATACT	-0.0357
TAGTGGGA	-0.0516
CAAAATAA	0.296
AAATACTA	0.141
CGTATCGC	0.0192
TAGTCTCA	-0.034
CTCTCTAA	-0.149
AAGCCTTC	-0.0737
GTAAAATA	0.117
ATCGCACC	-0.106
GTACGAAA	0.173
CATTACTC	0.221
GTTAATTA	0.262
GTCCATAA	-0.0433
AGTTATTA	0.184
AATATAAC	0.247
GTAAATAC	0.0284
ATAAAATC	0.207
AAACGGTA	0.301
GGACATAA	0.0711
GATATGCC	-0.0864
CTATATAG	0.121

Sequence	PBM E-score
AGTAATCA	0.117
GGATAACA	0.116
CTAAAGAA	0.0205
GTATGAAC	0.0322
TATAATGA	0.136
ACGCACGT	-0.206
GTCCCGGA	-0.103
GAGGGATC	-0.253
AAGAATTG	0.171
ATATAAAA	0.249
ATTACAGC	-0.046
GTTAATAA	0.223
CTAATTCA	0.112
GATGAGTA	0.181
TAAGTATA	0.275
CGCACTTA	-0.0802
CATGCACC	-0.191
CACAGTAA	0.265
GAGTCTAA	0.00387
GGTTTATA	0.0813
AACTAGAT	0.0716
